{
  "source": "PubChem BioAssay AID1508600",
  "about": "(Functional Genomics Laboratory (NCATS/FGL), 2020)",
  "note": "In all, about 53,000 sequences went through this assay and about 3,700 (7%) were called active. The entries come from a sample that favours actives as a whole. Values without a mark were called inactive.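 Rule for the calls: active = gene knockdowns whose robust z-score for IL-1 alpha signal is at least 2 or at most -2, so actives lie on both sides; inactive = the rest.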",
  "data": [
    {"experiment": "Components of the Cytosolic LPS Sensing Pathway: Gene Identification via Genome-wide siRNA Screen;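 note: robust z of the log signal after scaling to non-targeting control siRNA wells of the plate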", "conditions": "RAW264.7 macrophages, IL-1a HTRF, actives lie on both sides, screened at 100 nM (by protocol), cells primed 5 h with Pam3CSK4 first", "summary_of_the_method": "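Mouse macrophage line RAW264.7 is transfected with siRNA (100 nM final), grown 48h, primed with TLR ligand Pam3CSK4 5 h and given intracellular LipidA 24 h. IL-1a in supernatant is read by HTRF and viability by luminescence.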", "values": [
      {"sequence": "GCUGGAAAUGACACUGCCUTT against C1qtnf7", "z-score": 1.45},
      {"sequence": "GGGAAAGUCGUUGAAAUUUTT against Stx18", "z-score": 0.941},
      {"sequence": "GGUGGUAUCACCUCUAUCATT against Cfap52", "z-score": "-2.49 (active)"},
      {"sequence": "GCCUAUCAGUAUCAUAGUUTT against Dnajc10", "z-score": 0.905},
      {"sequence": "CCACUAUCCCACCAAUCACTT against Lypd8", "z-score": -1.03},
      {"sequence": "GGAAGACGUAUUUGUACACTT against Ybx1", "z-score": -0.523},
      {"sequence": "GGAUCCUGUUAAGAUUAUCTT against Phykpl", "z-score": -0.0411},
      {"sequence": "GCACUAGAAGUGUCUUUUCTT against Cdhr1", "z-score": "2.17 (active)"},
      {"sequence": "GCGAUAUUUCAAGAGAAGCTT against Evc2", "z-score": -0.372},
      {"sequence": "CCUAUGGCCAUGAUCCUUATT against Olfr575", "z-score": 1.29},
      {"sequence": "GGUUGAGUUGGAUGACCUUTT against Lsm10", "z-score": -1.91},
      {"sequence": "GAUUAAUAGUGGUUUCUGATT against Olfr1219", "z-score": -0.219},
      {"sequence": "GCCUUUUGAUGCUUCCUCUTT against Rusf1", "z-score": -0.696},
      {"sequence": "GGCUGCUUUCUGAUGGUCATT against Marchf3", "z-score": 0.595},
      {"sequence": "CGCAACAGAUAGUAAAUAUTT against Ufsp2", "z-score": -1.21},
      {"sequence": "GCCAAACUUACGUUUUUGATT against Trak2", "z-score": 0.81},
      {"sequence": "GGCCAUCAAGAGUUUCUUUTT against Nr0b1", "z-score": 0.876},
      {"sequence": "CCUAAAGACGUGCAAUAUGTT against Zfp287", "z-score": 0.526},
      {"sequence": "GGAGUUUAUGAGGAACUCGTT against Zwint", "z-score": -0.0598},
      {"sequence": "GCUACAGGGAAGUAUUGAATT against Apc", "z-score": "2.05 (active)"},
      {"sequence": "GGAUCAAAUAACAAUGACATT against Hfm1", "z-score": -0.567},
      {"sequence": "GGCUUUGGCGAUAAGACAUTT against Glud1", "z-score": "2.29 (active)"},
      {"sequence": "GGAGUUUCAACUCUUCUUCTT against Necab2", "z-score": -0.576},
      {"sequence": "GCCAUAAAACAGAAUCUCATT against Tmco5b", "z-score": -0.309},
      {"sequence": "GGCUGAACUGAUCCUGUACTT against Kcnh3", "z-score": "-2.22 (active)"},
      {"sequence": "GAUCAGAUGUUUGGGACUUTT against Olfr512", "z-score": "2.25 (active)"},
      {"sequence": "GGAAGUAGGACUAGCCAUCTT against Akr1c6", "z-score": "3.37 (active)"},
      {"sequence": "CGUCUUACACGGUUCAAAGTT against Tbc1d10a", "z-score": 0.809},
      {"sequence": "GGCCUUUGAUGACAUGUACTT against Bpifb1", "z-score": -0.378},
      {"sequence": "CGCAUACUGUGGAAUAGUUTT against Spag4", "z-score": -1.26},
      {"sequence": "CCGCUAUAUCACGGAGCAGTT against En1", "z-score": "2.45 (active)"},
      {"sequence": "CCGACAUUUUCGUCACCAGTT against Gabra1", "z-score": -1},
      {"sequence": "CCACAGUCUAUUCAAACUUTT against Ncapd3", "z-score": -1.12},
      {"sequence": "GCAUAGGGUCAUUUCAAGCTT against Kif23", "z-score": 0.0957},
      {"sequence": "GGAUUCACUGUUUUAUUCUTT against Fap", "z-score": 0.282},
      {"sequence": "CCAGAUGUUACGAAUGAAATT against Tmem209", "z-score": -1.65},
      {"sequence": "GGACAUCCAGACAAUGAGGTT against Fam13b", "z-score": -1.62},
      {"sequence": "GGACGCAAGUACAAAUUUATT against Tnxb", "z-score": 1.13},
      {"sequence": "UAUCACAGACAUGAAAGAATT against Lst1", "z-score": 0.105},
      {"sequence": "GGUCAACCUCAAAGUCUUUTT against Il17a", "z-score": 0.581},
      {"sequence": "GCAAGAUUCAGAGUGCAGCTT against Txlng", "z-score": -1.09},
      {"sequence": "GGACUUCUUCUAUUUCAUATT against Fam20a", "z-score": -0.986},
      {"sequence": "GCUGCUUUACUUAAGAGUUTT against Srf", "z-score": 0.625},
      {"sequence": "GGACAUUGACACUACUCCATT against Cyp2c55", "z-score": -0.519},
      {"sequence": "GGACUCAACUGCACUGUUGTT against Izumo4", "z-score": "-2.37 (active)"},
      {"sequence": "GGUGCAGAGCUUGAGAUGATT against Anks3", "z-score": -0.729},
      {"sequence": "GGCCCAGGUGGAUAGUUAUTT against Cep120", "z-score": "2.03 (active)"},
      {"sequence": "GCCAGUUGUGACAAAACUATT against Abca1", "z-score": -1.22},
      {"sequence": "GCCAGAUCUGUUAACCGCCTT against Gzmk", "z-score": "2.15 (active)"},
      {"sequence": "GGAUCCAUGCUGUCAGUGGTT against Sftpa1", "z-score": "2.17 (active)"},
      {"sequence": "GGUAAAACAGAGGAGUCGGTT against Scaf1", "z-score": -0.444},
      {"sequence": "GCCUUGUUUAUAUGCCCAATT against Olfr592", "z-score": 0.0232},
      {"sequence": "GGAUGUAUGAUGCAGUUAUTT against Olfr1211", "z-score": 1.89},
      {"sequence": "GCCAUUUGAAACUCUCCUGTT against Gstp3", "z-score": -1.71}
    ]}
  ]
}
